We go through 13 compounds from PubChem BioAssay (Tox21).

Experiment [1] in a line: A CellTox Green Cytotoxicity Assay to monitor cytotoxicity in HepG2 cells - 8 hour (AID 1224890). Also: nearly all actives have a fitted effect of over 45% in size. In outline: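 Continuous culture of HepG2 cells with a membrane-impermeant DNA dye; rising fluorescence marks dead cells. Compound exposure lasted up to 40 h at 37 C, with reads every 8 h from 0 h.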
Experiment [2] in a line: qHTS assay to identify small molecule antagonists of the estrogen receptor alpha (ER-alpha) signaling pathway using the BG1 cell line in the presence of 0.1 nM 17-beta-estradiol - cell viability counter screen (AID 1259241). Also: nearly all actives have a fitted effect of over 40% in size. In outline:
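In this screen, hormone-deprived VM7Luc4E2 cells were seeded at 4,000 per well, dosed with compound and 0.1 nM estradiol final, and incubated 22 hr at 37C and 5% CO2; fluorogenic live-cell protease signal reported viability.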

The nature of experiment [3]: qHTS assay to identify small molecule antagonists of the androgen receptor (AR) signaling pathway using the MDA cell line in the presence of 0.5 nM R1881 - cell viability counter screen (AID 1259242). Also: nearly all actives have a fitted effect of over 45% in size. In outline: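 Fluorescence from CellTiter-Fluor, which reports protease activity of live cells, was read 30 min after reagent addition to MDA-kb2 cells that had been incubated 16 hr with compound and 0.5 nM R1881.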

Experiment [4] concerns the target Estrogen receptor (Homo sapiens) (UniProt P03372). Description: qHTS assay to identify small molecule antagonists of the estrogen receptor alpha (ER-alpha) signaling pathway using the BG1 cell line in the presence of 0.1 nM 17-beta-estradiol (AID 1259244). Also: nearly all actives have a fitted effect of over 50% in size. In outline:
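Quantitative high-throughput screen in VM7Luc4E2 cells: compound plus 0.1 nM E2 (final), 22 h, 37C, 5% CO2; ONE-Glo added, 30 min room temperature, luminescence measured.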

Experiment [5] can be described thus: qHTS assay to identify small molecule HDAC inhibitors (AID 1259364). Also: nearly all actives have a fitted effect of over 45% in size. Also: potency is read from the fitted curve at half-maximal effect. As to activity change, negative = inhibition: top concentration of the series differs between compounds. In outline: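 Endogenous HDAC class I/II activity was measured in wild-type HCT-116 cells by HDAC-Glo luminescence after 2 h compound treatment.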
Experiment [6] in a line: qHTS assay to identify small molecule HDAC inhibitors - cell viability counter screen (AID 1259365). Also: series mostly up to about 92 µM; nearly all actives have a fitted effect of over 50% in size. In outline:
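Measured quantity is CellTiter-Glo luminescence from wild-type HCT-116 cells after compound incubation of 2hr at 37C, 5% CO2; reagent developed 30min at room temperature.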

Experiment [7] is described as follows: qHTS assay to identify small molecule antagonists of the sonic hedgehog signaling (Shh) pathway - cell viability counter screen (AID 1259367). Also: nearly all actives have a fitted effect of over 55% in size. In outline:
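After a 4 hr settling period, 3T3 Gli1-Luc cells were treated with DMSO-dissolved chemicals and conditioned medium, kept 24 hr at 37C in 5% CO2, and assayed for viability by CellTiter-Fluor fluorescence following 1 hr reagent incubation.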

A short description of experiment [8]: qHTS assay to identify small molecule agonists of the sonic hedgehog signaling (Shh) pathway (AID 1259368; calls by dose curve;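 also: NIH/3T3-derived 3T3Gli1-Luc cells carrying a stable Gli1-driven firefly luciferase reporter; series mostly up to about 92 µM; nearly all actives have a fitted effect of over 15% in size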). In outline:
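Luminescent signal was taken as a measure of Gli1-controlled luciferase expression in stably transfected NIH/3T3-derived cells that had been treated for 24 hr with compounds delivered in DMSO.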

Experiment [9] can be described thus: qHTS assay to identify small molecule antagonists of the sonic hedgehog signaling (Shh) pathway (AID 1259369; calls by dose curve; also: nearly all actives have a fitted effect of over 45% in size; also: potency is read from the fitted curve at half-maximal effect). In outline:
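Screening used 3T3Gli1-Luc cells at 2,000 per well, compounds delivered in DMSO, and conditioned medium as agonist stimulus; plates incubated 24hr at 37 C and 5% CO2 before a 30min luciferase step.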

Experiment [10] in a line: qHTS assay to identify small molecule agonists of the androgen receptor (AR) signaling pathway in the presence of an antagonist - cell viability counter screen (AID 1259379).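 Also: MDA-kb2 human breast cancer cells carrying an MMTV luciferase reporter; series mostly up to about 92 µM; nearly all actives have a fitted effect of over 25% in size.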 In outline: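 In MDA-kb2 cells (human breast carcinoma, MMTV-luciferase), compounds at 15 concentrations plus 3.0uM nilutamide; 16 hr, 37C, 0% CO2; CellTiter-Fluor fluorescence read for viability.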

A short description of experiment [11]: qHTS assay to identify small molecule agonists of the estrogen receptor beta (ER-beta) signaling pathway - cell viability counter screen (AID 1259380). Also: nearly all actives have a fitted effect of over 30% in size. In outline: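 Viability of ER-beta-UAS-bla HEK293T cells was determined by CellTiter-Glo luminescence following 16 hr treatment with test compounds at 37C.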
Experiment [12] can be described thus: qHTS assay to identify small molecule antagonists of the estrogen receptor beta (ER-beta) signaling pathway - cell viability counter screen (AID 1259382). Also: series mostly up to about 92 µM; nearly all actives have a fitted effect of over 55% in size. In outline:
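Tox21 10K library tested in qHTS format on ER-beta-bla HEK293T cells stimulated with 1nM E2; 16 hr treatment at 37C. Same-well CellTiter-Glo luminescence served as the cell viability measure.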

In experiment [13] the target is Estrogen receptor (Homo sapiens) (UniProt P03372). The experiment can be described thus: qHTS assay to identify small molecule agonists of the estrogen receptor alpha (ER-alpha) signaling pathway in the presence of an antagonist (AID 1259383; calls by dose curve; also: top concentration of the series differs between compounds; nearly all actives have a fitted effect of over 15% in size). In outline: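 In VM7Luc4E2 cells, 4,000 per well, compounds at 15 concentrations were co-incubated 22hr at 37C with 10.0nM final ICI-182,780. Luminescence from the stably transfected 4×ERE-luciferase reporter was recorded 30min after ONE-Glo addition.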
Chain of Estrogen receptor (Homo sapiens) (P03372 whole entry, looked up): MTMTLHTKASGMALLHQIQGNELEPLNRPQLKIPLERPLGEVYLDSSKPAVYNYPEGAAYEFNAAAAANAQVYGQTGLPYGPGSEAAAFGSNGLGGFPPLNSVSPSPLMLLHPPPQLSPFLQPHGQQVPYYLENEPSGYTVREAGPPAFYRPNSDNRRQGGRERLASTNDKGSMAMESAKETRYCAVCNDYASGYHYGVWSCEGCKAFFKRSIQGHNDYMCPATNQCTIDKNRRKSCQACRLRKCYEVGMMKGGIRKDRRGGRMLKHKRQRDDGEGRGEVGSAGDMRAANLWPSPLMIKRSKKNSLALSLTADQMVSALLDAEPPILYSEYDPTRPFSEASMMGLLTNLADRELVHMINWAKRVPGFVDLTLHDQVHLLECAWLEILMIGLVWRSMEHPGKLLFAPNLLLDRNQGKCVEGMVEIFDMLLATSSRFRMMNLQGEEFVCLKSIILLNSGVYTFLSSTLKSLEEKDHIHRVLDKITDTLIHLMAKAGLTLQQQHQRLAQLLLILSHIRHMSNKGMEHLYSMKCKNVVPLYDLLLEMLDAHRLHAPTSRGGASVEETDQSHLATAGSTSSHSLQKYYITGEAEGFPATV

Experiment [14] can be described thus: qHTS assay to identify small molecule agonists or antagonists of the thyroid stimulating hormone receptor (TSHR) signaling pathway - wild type cell line counter screen (AID 1259384; calls by dose curve). In outline: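 Wild-type HEK293 cells were plated 18 h at 37 C/5% CO2, pin-dosed with compound plus Ro20-1724 medium, held 30 min at room temperature, then given cAMP-d2 and anti-cAMP-cryptate; fluorescence was read after 1 h. Fifteen concentrations, triplicate.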

Experiment [15] is described as follows: qHTS assay to identify small molecule agonists of the sonic hedgehog signaling (Shh) pathway - cell viability counter screen (AID 1259366). Also: nearly all actives have a fitted effect of over 50% in size. In outline: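 In quantitative high-throughput format, 3T3 Gli1-Luc cells were exposed to compounds for 24hr and multiplexed for viability using CellTiter-Fluor, incubated 1hr at 37C before the fluorescence read.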
Experiment [16] concerns the target Estrogen receptor beta (Homo sapiens) (UniProt Q92731). Description: qHTS assay to identify small molecule antagonists of the estrogen receptor beta (ER-beta) signaling pathway (AID 1259378; active = well fitted inhibition curve with a large enough effect in the signal ratio in the repeat runs, not every such curve was filed as active; the % refers to the signal ratio). In outline:
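ER-beta-UAS-bla HEK293T (GripTite) cells in 2% charcoal-stripped FBS medium were preincubated 6 hr at 37C, dosed with compound, then stimulated with 1 nM E2 (final) for 16 hr; beta-lactamase reporter read by B/G FRET fluorescence after 2 hr substrate loading.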

The target in experiment [17] is Androgen receptor (Homo sapiens) (UniProt P10275). The experiment can be described thus: qHTS assay to identify small molecule agonists of the androgen receptor (AR) signaling pathway in the presence of an antagonist (AID 1259381; calls by dose curve; also: nearly all actives have a fitted effect of over 15% in size). In outline: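 Here, 15-concentration compound series were pin-transferred onto MDA-kb2 MMTV-luciferase cells already dosed with nilutamide (3.0uM final). After 16hr at 37C, ONE-Glo was added and luminescence read 30min later at room temperature.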
Chain of Androgen receptor (Homo sapiens) (P10275 whole entry, looked up): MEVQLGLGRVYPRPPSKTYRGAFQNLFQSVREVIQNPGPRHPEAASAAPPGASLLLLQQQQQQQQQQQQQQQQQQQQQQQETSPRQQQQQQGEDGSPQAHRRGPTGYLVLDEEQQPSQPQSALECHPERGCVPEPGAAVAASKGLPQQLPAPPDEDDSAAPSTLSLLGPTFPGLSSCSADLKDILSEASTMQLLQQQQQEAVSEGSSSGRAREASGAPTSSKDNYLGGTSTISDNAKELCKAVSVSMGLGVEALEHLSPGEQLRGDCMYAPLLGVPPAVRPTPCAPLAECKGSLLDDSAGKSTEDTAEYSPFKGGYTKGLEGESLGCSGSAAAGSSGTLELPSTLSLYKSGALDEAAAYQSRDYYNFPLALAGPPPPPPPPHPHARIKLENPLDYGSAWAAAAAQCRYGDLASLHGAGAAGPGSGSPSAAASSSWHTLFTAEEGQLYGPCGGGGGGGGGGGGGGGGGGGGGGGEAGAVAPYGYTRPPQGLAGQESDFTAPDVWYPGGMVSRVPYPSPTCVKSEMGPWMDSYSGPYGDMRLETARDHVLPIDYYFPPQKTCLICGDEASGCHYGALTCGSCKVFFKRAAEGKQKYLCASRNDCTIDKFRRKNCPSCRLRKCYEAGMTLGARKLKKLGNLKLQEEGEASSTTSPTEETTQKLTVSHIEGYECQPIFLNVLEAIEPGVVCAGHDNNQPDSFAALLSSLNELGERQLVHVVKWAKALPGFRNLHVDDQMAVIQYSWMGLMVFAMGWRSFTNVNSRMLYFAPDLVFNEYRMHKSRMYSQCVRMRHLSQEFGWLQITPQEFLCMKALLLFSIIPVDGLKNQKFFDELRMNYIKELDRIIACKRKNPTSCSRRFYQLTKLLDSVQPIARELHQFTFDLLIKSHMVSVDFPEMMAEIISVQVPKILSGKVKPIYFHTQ

The target in experiment [18] is Estrogen receptor beta (Homo sapiens) (UniProt Q92731). Description: qHTS assay to identify small molecule agonists of the estrogen receptor beta (ER-beta) signaling pathway (AID 1259377; active = well fitted activation curve with a large enough effect in the signal ratio in the repeat runs, not every such curve was filed as active; the % refers to the signal ratio). In outline:
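Reporter cells (HEK293T, ER-beta-UAS-bla) receive compounds or DMSO after a 6 hr pre-incubation. They then incubate 16 hr at 37C/5% CO2, and fluorescence from LiveBLAzer B/G substrate is measured after 2 hours at room temperature.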

Unmarked numbers belong to inactive results. Records with an inconclusive call do not appear. Calls of active or inactive are those of the source. Unless noted, calls follow the shape of the dose curve; as a rule, active = well fitted curve in the direction sought with a large enough effect in the repeat runs; inconclusive = weak or mixed curves; inactive = no such curve, though single readings can be large; an effect the other way counts as inactive or inconclusive.
% is scaled to controls: 0 for no effect and ±100 for the full control effect.

Chain of Estrogen receptor beta (Homo sapiens) (Q92731 whole entry, looked up): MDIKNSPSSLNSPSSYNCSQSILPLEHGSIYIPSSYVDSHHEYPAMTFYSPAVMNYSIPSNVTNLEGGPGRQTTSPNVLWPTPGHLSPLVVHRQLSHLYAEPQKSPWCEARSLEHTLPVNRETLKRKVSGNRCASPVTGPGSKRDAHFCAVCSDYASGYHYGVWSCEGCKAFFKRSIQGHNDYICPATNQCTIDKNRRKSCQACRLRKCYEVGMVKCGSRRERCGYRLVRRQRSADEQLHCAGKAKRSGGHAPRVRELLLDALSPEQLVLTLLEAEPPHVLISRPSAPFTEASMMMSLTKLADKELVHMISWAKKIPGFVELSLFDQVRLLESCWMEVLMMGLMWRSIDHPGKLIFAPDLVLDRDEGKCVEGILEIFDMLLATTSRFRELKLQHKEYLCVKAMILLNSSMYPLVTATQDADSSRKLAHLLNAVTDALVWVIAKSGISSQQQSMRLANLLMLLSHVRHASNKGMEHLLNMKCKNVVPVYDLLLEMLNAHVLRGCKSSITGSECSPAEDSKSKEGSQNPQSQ

For `C=CC(=O)NC(C)C`, the Potency result in experiment [1], in experiment [2], in experiment [3], in [4], in experiment [5] and in experiment [6] was “inactive” each time. The Potency entry in experiment [7], in [8], in experiment [9], in [10], in experiment [11] and in [12] was “inactive” each time. Moreover, the Potency entry in [13] and in experiment [14] was “inactive” throughout.

As to `CCN(CC)c1cccc(O)c1`, the Potency result in experiment [1], in experiment [2], in experiment [3], in [4], in [5] and in experiment [6] was “inactive” throughout. For the same compound, the Potency result in experiment [15], in experiment [7], in experiment [8], in experiment [9], in [16] and in [10] was “inactive” each time. The Potency entry in experiment [11], in experiment [17], in [12], in experiment [13] and in [14] was “inactive” in each case.

Regarding `O=P(O)(O)Oc1ccccc1`, the Potency result in experiment [1], in experiment [2], in [3], in experiment [4], in [5] and in experiment [6] was “inactive” throughout. Besides, the Potency result in experiment [15], in [7], in experiment [8], in experiment [16], in experiment [10] and in experiment [11] was “inactive” each time. Besides, the Potency result in [12], in experiment [13] and in [14] was “inactive” in each case.

As to `ClC1=C(Cl)C1(Cl)Cl`, the Potency result in experiment [1], in [2], in experiment [3], in experiment [4], in [5] and in [6] was “inactive” each time. Also, the Potency result in experiment [15], in experiment [7], in experiment [8], in experiment [9], in [18] and in [16] was “inactive” each time. Further, the Potency entry in [10], in [11], in [12], in experiment [13] and in experiment [14] was “inactive” in each case.

Take `NC(=O)c1ccccc1[N+](=O)[O-]`: the Potency result in [1], in [2], in experiment [3], in experiment [4], in experiment [5] and in experiment [6] was “inactive” in each case. The Potency entry in experiment [15], in [7], in experiment [8], in [9], in experiment [16] and in experiment [10] was “inactive” in each case. The Potency result in [11], in experiment [12], in experiment [13] and in experiment [14] was “inactive” throughout.

For `COc1cc(S(=O)(=O)Nc2ccccc2)c(OC)cc1N`, the Potency result in experiment [1], in experiment [2], in experiment [3], in [4], in experiment [5] and in [6] was “inactive” throughout. For the same compound, the Potency entry in experiment [7], in experiment [8], in experiment [9], in [16], in [10] and in experiment [12] was “inactive” throughout. Moreover, the Potency result in [13] and in experiment [14] was “inactive” throughout.

For `CC1=CC[C@@H]2C[C@H]1C2(C)C`, the cytotoxicity increase in experiment [1] is -9.84% [at 15.8 µM]. Moreover, the activity change, negative = cytotoxicity in experiment [2] was 3.19% [at 19 µM]; in experiment [6], -0.126% [at 19 µM]; in experiment [10], 0.221% [at 19 µM]; in experiment [11], 5.66% [at 19 µM]; in experiment [12], 4.03% [at 19 µM]. The results for the viability change, negative = cytotoxic in experiment [3], in experiment [15] and in experiment [7] were 1.84% [at 19 µM], -0.75% [at 19 µM] and -2.9% [at 19 µM], respectively. Moreover, the activity change, negative = inhibition is 11.8% [at 19 µM] in experiment [4] and 0.0628% [at 19 µM] in [5]. Also, the activity change in experiment [8] is 0.102% [at 18.9 µM, stronger effect = higher value]. For the same compound, the activity, negative = inhibition in experiment [16] was -3.84% [at 19 µM]. Moreover, the activation in experiment [13] was -0.899% [at 19 µM].

In the case of `CCO[Si](C)(CCCOCC1CO1)OCC` (stereo unspecified), the Potency entry in [1], in experiment [2], in experiment [3], in experiment [4], in [5] and in experiment [6] was “inactive” each time. Besides, the Potency entry in [15], in experiment [7], in experiment [8], in experiment [18], in [10] and in [11] was “inactive” in each case. In addition, the Potency result in experiment [12], in experiment [13] and in experiment [14] was “inactive” each time.

As for `O=C1NC(=O)c2cccc3cccc1c23`, the Potency result in experiment [1], in experiment [2], in experiment [3], in [4], in experiment [5] and in experiment [6] was “inactive” in each case. Further, the Potency entry in experiment [7], in [8], in [9], in [18], in experiment [16] and in experiment [10] was “inactive” each time. For the same compound, the Potency entry in experiment [12], in [13] and in [14] was “inactive” throughout.

Turning to `COC(=O)Nc1nc2ccc(C(=O)C3CC3)cc2[nH]1`, the Potency result in experiment [1], in experiment [2], in experiment [3], in experiment [4], in experiment [6] and in experiment [15] was “inactive” throughout. Moreover, the Potency entry in [8], in experiment [9], in experiment [18], in experiment [16], in [11] and in experiment [12] was “inactive” each time. The Potency result in experiment [13] and in experiment [14] was “inactive” each time. Also, the Potency in [5] was 23.7 µM (active).

Take `COc1ccc(-n2nc(C(F)F)cc2-c2ccc(S(C)=O)cc2)cc1` (stereo unspecified): the Potency result in experiment [1], in experiment [2], in experiment [3], in experiment [4], in [5] and in experiment [6] was “inactive” each time. Besides, the Potency result in experiment [15], in experiment [7], in experiment [8], in experiment [10], in [11] and in [12] was “inactive” each time. Besides, the Potency result in experiment [13] is “inactive”. In addition, in experiment [9], the Potency is 1.09 µM (active).

With `CCOCCC(=O)OCC`, the Potency entry in [1], in experiment [2], in experiment [3], in [4], in experiment [5] and in experiment [6] was “inactive” in each case. The Potency entry in experiment [7], in experiment [8], in experiment [9], in experiment [16], in [10] and in experiment [11] was “inactive” each time. The Potency entry in [12] and in [13] was “inactive” throughout.

On to `CCSC(=O)N(CC)CC`, for which the Potency result in experiment [1], in [2], in experiment [3], in experiment [4], in [5] and in experiment [6] was “inactive” in each case. The Potency entry in [15], in experiment [7], in experiment [8], in experiment [9], in experiment [18] and in [10] was “inactive” in each case. Also, the Potency result in experiment [11], in [12], in experiment [13] and in [14] was “inactive” in each case.
